Data taken from the supplement of paper PMC10849652.
About 7,900 targets were measured; listed, in parts, are those with a hit and a random draw of the rest. About 0.6% of all pairs of compound and target were hits.

How the values were obtained:
Test in all cases: log2 fold change, soluble protein after heating vs DMSO (PISA); higher = thermal stabilisation; K562 cells, 10 uM, 30 min; active = over 0.2 and 3.5 SD of the protein, either way, in both replicates (recomputed)
[1] = compound: C1=CC=C(C=C1)[C@H](COC2=CC3=C(C=C2)NC(=O)N3)NC(=O)C4=CC=CN(C4=O)CC5=CC(=C(C=C5)F)F
Method in brief: (§1)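 Quantification of soluble protein used TMTpro 16plex LC-MS/MS, with channel sums equalised. Samples were the supernatant after 21,000xg for 90 min of pooled aliquots from K562 cells (2×10^6 cells/mL) treated with 10 μM compound for 30 min, heated for 3 min over 48°C-58°C, and extracted in PBS with 0.5% NP-40 at 4°C. Values, from duplicates, describe thermal stability against control samples on a log2 fold-change scale.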

[2] = compound: CC1=C(SC2=C1C(=N[C@H](C3=NN=C(N32)C)CC(=O)N)C4=CC=C(C=C4)Cl)C
Method in brief: as §1

[3] = compound: CC1=C2C(=CC=C1)N=C(N(C2=O)C3=CC=CC=C3C)CN4C=NC5=C(N=CN=C54)N
Method in brief: as §1

[4] = compound: Cc1sc2c(c1C)C(c1ccc(Cl)cc1)=N[C@@H](CC(=O)OC(C)(C)C)c1nnc(C)n1-2
Method in brief: as §1

[5] = compound: c1ccc([C@@H]2C[C@H]2NC2CCNCC2)cc1
Method in brief: as §1

Measured: log2 fold change

XRCC6 (UniProt P12956)
inactive: [1] -0.04 | [2] 0.044 | [3] 0.114 | [4] -0.022 | [5] -0.003

VDAC1 (UniProt P21796)
UniProt P21796, sequence (P21796 whole entry, looked up): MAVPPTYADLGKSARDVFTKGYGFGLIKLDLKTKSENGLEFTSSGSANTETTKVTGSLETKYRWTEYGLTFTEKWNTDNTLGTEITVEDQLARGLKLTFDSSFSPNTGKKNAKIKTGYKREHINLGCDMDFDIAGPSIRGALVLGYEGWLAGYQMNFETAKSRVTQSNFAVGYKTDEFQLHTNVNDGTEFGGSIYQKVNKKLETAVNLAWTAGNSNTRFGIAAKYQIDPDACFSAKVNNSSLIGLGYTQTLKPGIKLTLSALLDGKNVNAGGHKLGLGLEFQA
inactive: [1] 0.047 | [2] 0.008 | [3] -0.024 | [4] -0.007 | [5] 0.026

UBXN8 (UniProt O00124)
UniProt O00124, sequence (O00124 whole entry, looked up): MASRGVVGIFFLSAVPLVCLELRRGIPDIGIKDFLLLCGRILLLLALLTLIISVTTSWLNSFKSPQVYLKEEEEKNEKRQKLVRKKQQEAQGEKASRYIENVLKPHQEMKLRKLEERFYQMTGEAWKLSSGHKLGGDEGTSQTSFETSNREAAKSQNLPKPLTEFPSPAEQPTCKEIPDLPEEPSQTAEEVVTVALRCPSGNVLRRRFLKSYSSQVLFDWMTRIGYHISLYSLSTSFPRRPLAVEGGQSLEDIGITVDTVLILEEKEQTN
inactive: [1] 0.3 | [2] -0.074 | [3] 0.192 | [4] 0.099 | [5] -0.055

VPS11 (UniProt Q9H270)
inactive: [1] -0.089 | [2] 0.014 | [3] 0.118 | [4] -0.001 | [5] -0.047

TOM1 isoform 2 (UniProt O60784)
UniProt O60784, sequence (O60784 whole entry, looked up): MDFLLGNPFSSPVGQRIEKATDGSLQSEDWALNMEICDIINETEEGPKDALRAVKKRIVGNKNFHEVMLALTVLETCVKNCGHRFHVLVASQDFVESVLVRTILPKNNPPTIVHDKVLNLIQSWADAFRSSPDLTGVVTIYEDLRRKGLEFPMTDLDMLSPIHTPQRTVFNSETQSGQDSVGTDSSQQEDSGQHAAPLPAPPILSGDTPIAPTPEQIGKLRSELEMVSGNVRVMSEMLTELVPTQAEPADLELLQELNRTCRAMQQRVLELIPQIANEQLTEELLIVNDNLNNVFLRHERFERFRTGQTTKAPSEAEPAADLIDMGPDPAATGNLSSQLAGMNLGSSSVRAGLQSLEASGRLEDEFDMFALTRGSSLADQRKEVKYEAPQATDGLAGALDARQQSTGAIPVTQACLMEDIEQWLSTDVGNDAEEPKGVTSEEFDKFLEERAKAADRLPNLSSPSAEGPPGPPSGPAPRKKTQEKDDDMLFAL
inactive: [1] 0.044 | [2] 0.001 | [3] -0.074 | [4] 0.046 | [5] 0.008

TOE1 (UniProt Q96GM8)
inactive: [1] 0.049 | [2] -0.036 | [3] -0.095 | [4] 0.065 | [5] 0.014

USP3 (UniProt Q9Y6I4)
inactive: [1] 0 | [2] 0.143 | [3] 0.036 | [4] -0.061 | [5] -0.025

VTA1 (UniProt Q9NP79)
inactive: [1] 0.007 | [2] 0.062 | [3] 0.104 | [4] -0.075 | [5] -0.025

TOMM5 isoform 2 (UniProt Q8N4H5)
UniProt Q8N4H5, sequence (Q8N4H5 whole entry, looked up): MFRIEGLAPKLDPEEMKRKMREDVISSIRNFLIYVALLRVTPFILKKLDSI
inactive: [1] 0.034 | [2] 0.047 | [3] -0.032 | [4] -0.029 | [5] 0.005

UNC119B (UniProt A6NIH7)
UniProt A6NIH7, sequence (A6NIH7 whole entry, looked up): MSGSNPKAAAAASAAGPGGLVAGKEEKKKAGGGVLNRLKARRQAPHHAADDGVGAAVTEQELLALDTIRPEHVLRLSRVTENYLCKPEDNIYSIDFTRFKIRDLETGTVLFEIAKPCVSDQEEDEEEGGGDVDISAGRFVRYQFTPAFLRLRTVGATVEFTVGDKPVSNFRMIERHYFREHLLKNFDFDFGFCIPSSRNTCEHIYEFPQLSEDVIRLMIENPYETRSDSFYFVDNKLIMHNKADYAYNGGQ
inactive: [1] -0.093 | [2] -0.013 | [3] 0.094 | [4] -0.016 | [5] -0.009

TOP2A isoform 4 (UniProt P11388)
inactive: [1] 0.157 | [2] -0.322 | [3] -0.703 | [4] 0.252 | [5] 0.002

WASHC2C, A0A096LPC5
WASHC2C, A0A096LPC5, sequence (A0A096LPC5 whole entry, looked up): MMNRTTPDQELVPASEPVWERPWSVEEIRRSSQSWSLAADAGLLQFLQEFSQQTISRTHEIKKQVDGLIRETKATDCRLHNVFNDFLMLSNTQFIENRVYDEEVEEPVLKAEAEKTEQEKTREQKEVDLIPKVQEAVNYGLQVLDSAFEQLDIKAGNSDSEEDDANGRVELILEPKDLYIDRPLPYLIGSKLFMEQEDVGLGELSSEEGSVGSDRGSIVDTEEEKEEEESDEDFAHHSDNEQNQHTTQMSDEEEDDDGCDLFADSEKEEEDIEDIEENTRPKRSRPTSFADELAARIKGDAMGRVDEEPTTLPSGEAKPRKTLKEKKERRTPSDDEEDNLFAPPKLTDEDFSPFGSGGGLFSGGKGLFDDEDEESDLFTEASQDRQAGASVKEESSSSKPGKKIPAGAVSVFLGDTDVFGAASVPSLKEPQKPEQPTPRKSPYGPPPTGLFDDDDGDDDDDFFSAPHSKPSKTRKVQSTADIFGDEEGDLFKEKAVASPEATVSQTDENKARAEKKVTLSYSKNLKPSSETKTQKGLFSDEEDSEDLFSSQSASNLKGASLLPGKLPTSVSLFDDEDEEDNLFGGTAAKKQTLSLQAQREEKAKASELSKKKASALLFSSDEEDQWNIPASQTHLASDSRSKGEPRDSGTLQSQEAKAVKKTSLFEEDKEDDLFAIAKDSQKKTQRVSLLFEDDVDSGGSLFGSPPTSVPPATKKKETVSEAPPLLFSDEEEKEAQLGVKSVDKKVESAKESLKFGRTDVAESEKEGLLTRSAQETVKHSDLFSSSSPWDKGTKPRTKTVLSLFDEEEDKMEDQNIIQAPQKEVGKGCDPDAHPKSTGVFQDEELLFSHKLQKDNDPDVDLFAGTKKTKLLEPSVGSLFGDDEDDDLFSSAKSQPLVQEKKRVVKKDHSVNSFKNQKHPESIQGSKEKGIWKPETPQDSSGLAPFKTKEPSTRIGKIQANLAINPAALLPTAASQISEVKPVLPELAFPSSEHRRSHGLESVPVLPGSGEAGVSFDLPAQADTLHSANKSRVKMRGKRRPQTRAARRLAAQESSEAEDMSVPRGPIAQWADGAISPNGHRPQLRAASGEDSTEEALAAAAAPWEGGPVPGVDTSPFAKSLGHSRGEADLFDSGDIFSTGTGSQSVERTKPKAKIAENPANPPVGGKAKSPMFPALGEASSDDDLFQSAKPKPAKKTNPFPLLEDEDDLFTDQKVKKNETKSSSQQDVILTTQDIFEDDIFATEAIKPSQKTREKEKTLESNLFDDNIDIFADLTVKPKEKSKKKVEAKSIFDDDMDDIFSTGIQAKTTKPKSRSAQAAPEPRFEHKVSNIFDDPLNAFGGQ
inactive: [1] 0.015 | [2] 0.012 | [3] 0.008 | [4] 0.027 | [5] 0.001

WDR18 (UniProt Q9BV38)
inactive: [1] 0 | [2] 0.011 | [3] -0.019 | [4] -0.037 | [5] 0.019

UBAP1 isoform 4 (UniProt Q9NZ09)
inactive: [1] 0.021 | [2] 0.005 | [3] 0.129 | [4] -0.171 | [5] -0.072

TPP1 (UniProt O14773)
inactive: [1] 0.019 | [2] 0.048 | [3] -0.02 | [4] 0.036 | [5] -0.067

TOMM20 (UniProt Q15388)
UniProt Q15388, sequence (Q15388 whole entry, looked up): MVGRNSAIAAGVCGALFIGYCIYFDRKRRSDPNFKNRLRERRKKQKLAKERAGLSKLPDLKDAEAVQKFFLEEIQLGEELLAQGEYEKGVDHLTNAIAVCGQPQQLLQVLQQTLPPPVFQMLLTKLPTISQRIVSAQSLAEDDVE
inactive: [1] 0.021 | [2] 0.025 | [3] 0.028 | [4] 0.006 | [5] 0.008

TRAPPC6B (UniProt Q86SZ2)
inactive: [1] -0.007 | [2] 0.061 | [3] 0.048 | [4] -0.033 | [5] -0.013

WASH2P (UniProt Q6VEQ5)
inactive: [1] 0.015 | [2] -0.015 | [3] 0.026 | [4] 0.041 | [5] 0.027

TOM1L1 (UniProt O75674)
inactive: [1] -0.019 | [2] 0.045 | [3] 0.034 | [4] 0.009 | [5] 0.023

UHRF1BP1 (UniProt Q6BDS2)
inactive: [1] -0.01 | [2] 0.109 | [3] 0.006 | [4] -0.001 | [5] -0.007

TXNIP (UniProt Q9H3M7)
inactive: [1] -0.011 | [2] 0.148 | [3] -0.012 | [4] -0.039 | [5] -0.099

USO1 isoform 2 (UniProt O60763)
inactive: [1] -0.007 | [2] 0.012 | [3] 0.028 | [4] 0.012 | [5] 0.048

TRIM23 (UniProt P36406)
inactive: [1] 0.023 | [2] 0.122 | [3] 0.049 | [4] -0.096 | [5] -0.05

VPS41 (UniProt P49754)
inactive: [1] -0.028 | [2] 0.06 | [3] 0.152 | [4] -0.017 | [5] -0.052

UBE2S (UniProt Q16763)
inactive: [1] 0.002 | [2] 0.053 | [3] 0.106 | [4] 0 | [5] 0.013

XPO6 (UniProt Q96QU8)
inactive: [1] 0.35 | [2] 0.019 | [3] 0.082 | [4] 0.015 | [5] -0.072

UCHL5 (UniProt Q9Y5K5)
inactive: [1] -0.048 | [2] 0.004 | [3] 0.043 | [4] 0.027 | [5] 0.004

TSEN2 (UniProt Q8NCE0)
inactive: [1] -0.05 | [2] 0 | [3] 0.044 | [4] -0.027 | [5] 0.03

TYW1 (UniProt Q9NV66)
inactive: [1] 0.017 | [2] -0.022 | [3] 0.039 | [4] -0.005 | [5] -0.091

TTI1 (UniProt O43156)
inactive: [1] -0.034 | [2] 0.136 | [3] 0.022 | [4] -0.025 | [5] -0.085

TMEM184C (UniProt Q9NVA4)
inactive: [1] 0 | [2] 0.078 | [3] 0.022 | [4] 0.045 | [5] 0.22

VPS33B (UniProt Q9H267)
UniProt Q9H267, sequence (Q9H267 whole entry, looked up): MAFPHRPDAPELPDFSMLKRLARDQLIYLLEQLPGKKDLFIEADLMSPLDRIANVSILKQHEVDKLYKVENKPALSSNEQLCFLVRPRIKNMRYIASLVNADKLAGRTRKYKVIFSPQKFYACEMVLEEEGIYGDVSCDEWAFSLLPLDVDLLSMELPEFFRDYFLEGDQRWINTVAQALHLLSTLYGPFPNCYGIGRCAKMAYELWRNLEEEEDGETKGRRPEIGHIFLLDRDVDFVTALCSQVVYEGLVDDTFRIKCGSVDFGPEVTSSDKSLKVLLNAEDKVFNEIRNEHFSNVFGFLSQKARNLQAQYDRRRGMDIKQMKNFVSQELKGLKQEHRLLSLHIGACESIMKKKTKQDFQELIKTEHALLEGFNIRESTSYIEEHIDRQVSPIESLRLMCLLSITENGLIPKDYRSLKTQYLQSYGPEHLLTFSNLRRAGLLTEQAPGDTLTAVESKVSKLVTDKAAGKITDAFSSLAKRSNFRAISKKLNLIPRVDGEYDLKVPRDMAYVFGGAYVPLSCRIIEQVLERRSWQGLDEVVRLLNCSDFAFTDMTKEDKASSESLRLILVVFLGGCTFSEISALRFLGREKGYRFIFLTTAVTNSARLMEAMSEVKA
inactive: [1] -0.102 | [2] 0.021 | [3] 0.03 | [4] 0.008 | [5] -0.064

UBE2D1 (UniProt P51668)
inactive: [1] -0.053 | [2] -0.014 | [3] 0.065 | [4] -0.081 | [5] -0.035

TMEM161B (UniProt Q8NDZ6)
inactive: [1] -0.076 | [2] 0.13 | [3] 0.018 | [4] 0.092 | [5] 0.08

TRMT10C (UniProt Q7L0Y3)
inactive: [1] -0.018 | [2] 0.029 | [3] 0.085 | [4] 0.005 | [5] -0.08

TUBA4A (UniProt C9JJQ8)
inactive: [1] -0.081 | [2] 0.036 | [3] 0 | [4] -0.011 | [5] 0.229

UBAP2L isoform 5 (UniProt Q14157)
inactive: [1] 0.055 | [2] 0.036 | [3] 0 | [4] -0.016 | [5] 0.017

UBLCP1 (UniProt Q8WVY7)
inactive: [1] -0.066 | [2] 0.067 | [3] 0.066 | [4] -0.018 | [5] 0.011

WARS1 (UniProt G3V227)
inactive: [1] 0.09 | [2] -0.089 | [3] 0.042 | [4] 0.333 | [5] -0.185

TRMT2A (UniProt Q8IZ69)
inactive: [1] -0.008 | [2] -0.042 | [3] -0.026 | [4] 0.1 | [5] 0.058

XPNPEP1 isoform 3 (UniProt Q9NQW7)
inactive: [1] -0.017 | [2] 0.081 | [3] 0.021 | [4] 0.002 | [5] -0.029

WNK1 isoform 7 (UniProt Q9H4A3)
inactive: [1] -0.011 | [2] 0.023 | [3] 0.049 | [4] -0.007 | [5] -0.003

TMTC3 (UniProt Q6ZXV5)
inactive: [1] -0.012 | [2] 0.019 | [3] 0.011 | [4] -0.034 | [5] 0.005

TPM2 (UniProt P07951)
inactive: [1] -0.041 | [2] -0.117 | [3] -0.195 | [4] -0.017 | [5] 0.014

VPS53 isoform 4 (UniProt Q5VIR6)
inactive: [1] -0.009 | [2] 0.02 | [3] 0.049 | [4] -0.006 | [5] -0.007

WASHC3 (UniProt Q9Y3C0)
inactive: [1] 0.015 | [2] -0.022 | [3] 0.045 | [4] -0.001 | [5] 0.028

USP7 (UniProt Q93009)
UniProt Q93009, sequence (Q93009 whole entry, looked up): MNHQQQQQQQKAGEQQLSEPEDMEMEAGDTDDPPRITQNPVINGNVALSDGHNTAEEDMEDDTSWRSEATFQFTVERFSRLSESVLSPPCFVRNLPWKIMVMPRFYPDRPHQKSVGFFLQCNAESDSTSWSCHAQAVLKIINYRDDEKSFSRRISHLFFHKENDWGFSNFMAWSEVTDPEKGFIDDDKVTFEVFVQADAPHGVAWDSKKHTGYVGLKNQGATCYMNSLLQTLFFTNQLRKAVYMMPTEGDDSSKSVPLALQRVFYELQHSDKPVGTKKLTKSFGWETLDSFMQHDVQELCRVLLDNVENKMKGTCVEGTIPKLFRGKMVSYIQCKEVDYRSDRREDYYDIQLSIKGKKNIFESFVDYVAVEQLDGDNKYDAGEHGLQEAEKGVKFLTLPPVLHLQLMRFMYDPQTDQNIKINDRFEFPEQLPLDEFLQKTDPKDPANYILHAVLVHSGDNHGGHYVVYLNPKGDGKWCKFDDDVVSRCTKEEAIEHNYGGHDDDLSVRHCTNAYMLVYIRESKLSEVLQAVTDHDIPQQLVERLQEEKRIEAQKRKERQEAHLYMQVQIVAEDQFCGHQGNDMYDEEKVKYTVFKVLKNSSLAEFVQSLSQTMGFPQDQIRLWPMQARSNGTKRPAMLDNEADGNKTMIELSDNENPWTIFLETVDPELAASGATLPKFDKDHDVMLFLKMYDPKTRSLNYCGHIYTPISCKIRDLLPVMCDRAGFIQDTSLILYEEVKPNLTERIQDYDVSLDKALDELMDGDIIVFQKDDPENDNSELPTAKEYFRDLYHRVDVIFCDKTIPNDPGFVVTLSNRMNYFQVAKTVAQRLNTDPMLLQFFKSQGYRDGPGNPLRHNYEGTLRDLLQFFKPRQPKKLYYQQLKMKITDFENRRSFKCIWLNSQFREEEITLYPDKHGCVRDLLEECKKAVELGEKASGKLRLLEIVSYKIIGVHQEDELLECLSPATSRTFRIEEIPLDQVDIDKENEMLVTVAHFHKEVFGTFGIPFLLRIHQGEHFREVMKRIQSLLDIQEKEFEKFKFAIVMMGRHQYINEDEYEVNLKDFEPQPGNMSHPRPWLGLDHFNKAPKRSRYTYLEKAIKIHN
inactive: [1] -0.165 | [2] 0.026 | [3] 0.09 | [4] -0.01 | [5] -0.062

TUBA4A (UniProt P68366)
UniProt P68366, sequence (P68366 whole entry, looked up): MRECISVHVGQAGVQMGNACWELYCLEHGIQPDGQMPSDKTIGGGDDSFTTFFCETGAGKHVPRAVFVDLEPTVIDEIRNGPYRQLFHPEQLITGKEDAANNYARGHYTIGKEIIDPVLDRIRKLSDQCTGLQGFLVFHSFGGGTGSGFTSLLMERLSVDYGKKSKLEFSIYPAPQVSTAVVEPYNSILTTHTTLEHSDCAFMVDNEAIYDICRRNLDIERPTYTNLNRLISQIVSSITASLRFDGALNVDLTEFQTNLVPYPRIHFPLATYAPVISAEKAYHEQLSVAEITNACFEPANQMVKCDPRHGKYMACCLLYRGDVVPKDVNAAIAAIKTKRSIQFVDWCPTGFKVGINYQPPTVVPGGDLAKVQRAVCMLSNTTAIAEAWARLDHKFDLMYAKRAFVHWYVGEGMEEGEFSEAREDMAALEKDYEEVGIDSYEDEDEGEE
inactive: [1] -0.02 | [2] 0.077 | [3] -0.03 | [4] -0.01 | [5] -0.076

VRK1 (UniProt Q99986)
inactive: [1] -0.13 | [2] 0.02 | [3] 0.178 | [4] -0.019 | [5] -0.136

TNFRSF8 (UniProt P28908)
inactive: [1] 0.012 | [2] 0.053 | [3] 0.036 | [4] -0.04 | [5] 0.021

TRMT61A (UniProt Q96FX7)
inactive: [1] 0.157 | [2] -0.033 | [3] -0.051 | [4] 0.141 | [5] -0.049

TMEM128 (UniProt Q5BJH2)
inactive: [1] -0.038 | [2] -0.001 | [3] 0.185 | [4] -0.1 | [5] 0

TNPO2 (UniProt O14787)
inactive: [1] -0.067 | [2] 0.03 | [3] 0.158 | [4] -0.051 | [5] -0.005
